Laboratory results published in PubChem BioAssay (NCATS).
Results filed as inconclusive are left out. A call without a number means that no potency is given here. Calls of active or inactive are those of the source. Calls follow the shape of the dose curve; as a rule, active = well fitted activation curve with a large enough effect; inconclusive = small, poorly fitted or top-dose-only effect; inactive = flat fitted curve, though single readings scatter.

experiment: Cell Proliferation Assay against the TMD8 Cell Line (Caspase readout at 16 hrs) (AID 651712); settings: TMD8 lymphoma cells, caspase activation luminescence; series mostly up to 46.1 µM
Text: One class of targeted therapeutics showing early clinical success in killing of ABC DLBCL lines are small molecule inhibitors of the Bruton tyrosine kinase (BTK) 11. Thus, we chose to investigate what additional compounds, if any, would synergize with the BTK inhibitor Ibrutinib (PCI-32765).
Prior to any combination assays, using an NCATS developed oncology compound library called the Mechanism of Interrogation Plate (MIPE), two well studied ABC DLBCL lines (TMD8 and HBL1) were screened using a cell viability assay (CellTiterGlo) and a 12-point titration series for each single agent. These initial experiments offered insight into the concentration range that offered the best coverage of activity and non-activity to assure relevant data is generated. In addition to the viability signature associated with this library, we examined the apoptotic response of each agent versus the TMD8 line as judged by caspase 3/7 activation. Activity was assayed at both 8 and 16 hour time-points to gain an appreciation of which agents induced an apoptotic response in a reasonable timeframe from a therapeutic exposure perspective. MIPE was also assayed for single agent viability in a human mesenchymal stem cell (hMSC) line as a surrogate of each library members potential therapeutic index.
The combination plates were then generated by choosing 20 of the best compounds from this single agent screen and plated in the presence of the BTK inhibitor. The first analysis was carried out using 6x6 dose response blocks for each of the 20 compounds. […] In addition to the cell viability assay, the parallel caspase 3/7 activation and viability in hMSC assays were carried out in the 10x10 format.
A total of 500 log growing TMD8 cells are seeded per well in 5 uL of a RPMI with glutamine (or Glutamax), without phenol red plus 5% FBS and 1X Pen/Strep into 1536 -solid white high base tissue culture treated Greiner One Bio Plates (789173-F) using a multidrop combi dispenser and a small sterile cassette. Compounds and controls totaling 23nL per well (negative control DMSO and positive control 9.2 uM Bortezomib-final) are immediately added to the plates using a 1536 head pin tool from Kalypsys. The plates are then covered with stainless steel gasket lids from Kalypsys and incubated for either 16 hours at 37C under 95% relative humidity with 5% CO2. After the desired incubation time, the plates are removed and allowed to reach room temperature before 3 uL of the Caspase Glo reagent (Promega) is added using an Aurora Flying Reagent Dispenser Bioraptor. The plates are then spun at 1000 rpms to remove bubbles and incubated for 15 minutes at room temperature before read on a ViewLux using a luminescent filter with a 10 second exposure. The relative luciferase units are used to calculated percent activity using DMSO as 0% and Bortezomib as 100%.
Potency is read from the fitted curve at half-maximal effect.

| SMILES | Potency |
| --- | --- |
| CCc1cc(Nc2nccc(-c3c(-c4ccc(OC)c(C(=O)Nc5c(F)cccc5F)c4)nc4ccccn34)n2)c(OC)cc1N1CCC(N2CCN(S(C)(=O)=O)CC2)CC1 | inactive |
| COCC(=O)NCC=Cc1ccc2ncnc(Nc3ccc(Oc4ccc(C)nc4)c(C)c3)c2c1 | inactive |
| Fc1ccc(Cl)cc1-c1nc(Nc2ccncc2)c2nccnc2n1 | inactive |
| CS(=O)(=O)Oc1ccc2c(NC(N)=O)c(C(=O)c3ccc(Cl)cc3Cl)oc2c1 | inactive |
| Cc1ccnc(NS(=O)(=O)c2ccc(NC(=O)Nc3ccc(S(=O)(=O)Nc4nccc(C)n4)cc3)cc2)n1 | 23.5 µM (active) |
| CCCc1nc2c(C)cc(-c3nc4ccccc4n3C)cc2n1Cc1ccc(-c2ccccc2C(=O)O)cc1 | inactive |
| O=C(O)c1ccc(-c2c[nH]c3ccc(-c4ccccc4)cc23)cc1C1CCCC1 | inactive |
| NC(=O)c1ccc(-c2nc(-c3ccc4c(c3)OCCO4)c(-c3ccccn3)[nH]2)cc1 | inactive |
| N#CC[C@H](C1CCCC1)n1cc(-c2ncnc3[nH]ccc23)cn1 | inactive |
| CCOc1ccc(Cc2cc([C@@H]3O[C@H](CO)[C@@H](O)[C@H](O)[C@@H]3O)ccc2Cl)cc1 | inactive |
| COc1ccc2nc(S(=O)Cc3ncc(C)c(OC)c3C)[nH]c2c1 (stereo not given) | inactive |
| COc1ccc(COc2cc3oc(=O)c4cc(C(C)O)ccc4c3cc2OC)cc1 (stereo not given) | inactive |
| COc1c(Cl)cc2c([nH]c3cnccc32)c1NC(=O)c1cccnc1C | inactive |
| Cc1oncc1C(=O)Nc1ccc(C(F)(F)F)cc1 | inactive |
| C[C@]1(c2nc3c(C(N)=O)cccc3[nH]2)CCCN1 | inactive |
| CCN(c1ccccc1)c1cc(NC)[n+](C)c(C)n1 | inactive |
| O=C(C1CC1)N1CC[C@@H](Cn2c(-c3ccc(-c4ccc5occc5c4)cc3)nc3cnccc32)C1 | 8.33 µM (active) |
| Nc1cccc(S(=O)(=O)N2CCCN(S(=O)(=O)c3ccc4c(c3)OCCO4)CC2)c1 | inactive |
| CS(=O)(=O)c1ccc(C(=O)Nc2ccc(Cl)c(-c3ccccn3)c2)c(Cl)c1 | inactive |
| Nc1nc2ccc(OC(F)(F)F)cc2s1 | inactive |

| SMILES | Potency |
| --- | --- |
| Cc1cccc(-c2[nH]c(C(C)(C)C)nc2-c2ccc3nccnc3c2)n1 | inactive |
| COc1ccc(CCN2CCN(CCCc3ccccc3)CC2)cc1OC | inactive |
| C#Cc1cccc(Nc2ncnc3cc(OCCOC)c(OCCOC)cc23)c1 | inactive |
| CN(C)c1ccc(C2Nc3ccc4ccccc4c3C3=C2C(=O)CC(C)(C)C3)cc1Br (stereo not given) | inactive |
| Cc1cc(C=c2sc3nc4ccccc4n3c2=O)c(C)n1-c1ccccc1 | inactive |
| COc1ccc(-c2oc3cc(OC)ccc3c2C(=O)c2ccc(C#N)cc2)cc1 | inactive |
| CCN(CCCO)CCCOc1ccc2c(Nc3cc(CC(=O)Nc4cccc(F)c4)[nH]n3)ncnc2c1 | inactive |
| CC(C)(N)C(=O)N[C@H](COCc1ccccc1)C(=O)N1CCC2(CC1)CN(S(C)(=O)=O)c1ccccc12 | inactive |
| Nc1nc2[nH]cc(CCc3ccc(C(=O)N[C@@H](CCC(=O)O)C(=O)O)cc3)c2c(=O)[nH]1 | inactive |
| OC(CN1CCC(Cc2ccc(F)cc2)CC1)c1ccc(Cl)cc1 (stereo not given) | inactive |
| O=C(Nc1nc2ccccc2n1CCN1CCOCC1)c1cccc([N+](=O)[O-])c1 | inactive |
| O=C(OCC#CCSc1nnc(-c2ccc3ccccc3c2)o1)c1cc2ccccc2s1 | inactive |
| Cc1[nH]c(=O)c(C#N)cc1-c1ccc2nccn2c1 | inactive |
| Cc1n[nH]c(C)c1Cc1sc2c(c1C(=O)N1C[C@H](O)CO1)c(=O)n(C)c(=O)n2CC(C)C | inactive |
| Cn1c(=O)c(F)c(Nc2ccc(I)cc2F)c2c(=O)n(C[C@@H](O)CO)cnc21 | inactive |
| CCOc1cc(C=C2C(=O)N(c3ccccc3)N=C2C)cc(Cl)c1OCC(=O)OC | inactive |
| O=c1[nH]c(-c2ccc(C(F)(F)F)cc2)nc2c1CSCC2 | inactive |
| CCN(CC)CCCC(C)Nc1nc(C)cc(Nc2ccc3nc(C)cc(N)c3c2)n1 (stereo not given) | inactive |
| Cc1cc2c(C(C)C)c(O)c(O)c(C=O)c2c(O)c1-c1c(C)cc2c(C(C)C)c(O)c(O)c(C=O)c2c1O | inactive |
| NC(=O)C1CCCc2c1[nH]c1ccc(Cl)cc21 (stereo not given) | inactive |
